{"source": "PubChem BioAssay AID624040", "about": "(The Scripps Research Institute Molecular Screening Center, 2012)", "note": "Values joined by “and” are separate entries in the source; they are usually repeats but may differ in a detail not shown here. Equal entries are not always repeated. Out of some 360,000 compounds screened, about 2,100 (0.58%) were called active.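 Rule for the calls: active = inhibition above a per-plate cutoff, the mean of that plate's test compounds plus 3 SD (cut at about 27% in these data); inactive = the rest.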 What follows is part of a selection rich in actives, with near analogues and random picks from the rest. Some compounds were tested as several samples or in several runs, with calls that do not always agree."}
{"target": "Muscarinic acetylcholine receptor M5 (Homo sapiens) (UniProt P08912)", "sequence (P08912 whole entry, looked up)": "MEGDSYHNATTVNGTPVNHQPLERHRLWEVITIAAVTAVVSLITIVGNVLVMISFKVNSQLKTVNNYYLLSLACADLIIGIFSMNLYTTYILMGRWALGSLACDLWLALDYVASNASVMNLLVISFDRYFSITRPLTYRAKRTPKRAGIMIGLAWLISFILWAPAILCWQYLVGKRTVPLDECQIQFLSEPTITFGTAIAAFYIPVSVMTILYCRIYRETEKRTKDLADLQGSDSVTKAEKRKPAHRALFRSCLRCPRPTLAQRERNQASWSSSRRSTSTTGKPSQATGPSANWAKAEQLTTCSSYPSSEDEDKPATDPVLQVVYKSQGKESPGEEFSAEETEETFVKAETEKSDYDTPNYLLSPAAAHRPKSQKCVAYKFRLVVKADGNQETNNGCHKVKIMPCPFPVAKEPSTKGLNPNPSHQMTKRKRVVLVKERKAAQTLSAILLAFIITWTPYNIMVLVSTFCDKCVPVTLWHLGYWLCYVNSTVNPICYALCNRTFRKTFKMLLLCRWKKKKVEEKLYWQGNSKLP", "assay": "CHRM5 blockers of acetylcholine calcium response – CHO cells, Fluo-8 calcium fluorescence, primary screen (AID 624040);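 note: 0% = acetylcholine EC80 with DMSO and 100% = DMSO without agonist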", "settings": "CHO-hM5 cells, ACh EC80, at 3 µM, stronger effect = higher value"}
{"smiles": "CCN(CC)c1ccc(NC(=O)CN2CCN(c3ccccn3)CC2)cc1", "inhibition": "1.09% (inactive)"}
{"smiles": "O=C(NCc1ccccc1)C1=C[C@@H](C2CCCCC2)C[C@@H](OCc2ccc(CO)cc2)O1", "inhibition": "15.6% (inactive)"}
{"smiles": "COc1cc(C(=O)NCc2ccc(-n3cccc3)cc2)cc(OC)c1OC", "inhibition": "21.1% (inactive)"}
{"smiles": "COC(=O)CN(C(=S)Nc1ccc(Cl)cc1)C1CC(=O)N(c2ccc(OC)cc2)C1=O", "note": "(stereo not drawn)", "inhibition": "11.6% (inactive)"}
{"smiles": "O=S(=O)(Nc1ccc(OC(F)(F)F)cc1)c1cccc2nonc12", "inhibition": "3.29% (inactive)"}
{"smiles": "CCN(CC)S(=O)(=O)c1ccc(N(C)CCc2ccc(OC)c(OC)c2)nc1", "inhibition": "3.43% (inactive)"}
{"smiles": "c1ccc(C(=NNc2nc3ccccc3s2)c2ccccn2)cc1", "inhibition": "53.7% (active)"}
{"smiles": "c1ccc(COc2ccccc2CNCc2cccnc2)cc1", "inhibition": "6.7% (inactive)"}
{"smiles": "O=C(Cc1ccc(Cl)cc1)NC(=S)Nc1ccccc1O", "inhibition": "64.5% (active)"}
{"smiles": "O=S1(=O)CC/C(=N\\Nc2ccc(F)cc2)c2ccsc21", "inhibition": "-3.05% (inactive)"}
{"smiles": "S=C(Nc1ccc(Br)cc1)NC1CCN(Cc2ccccc2)CC1", "inhibition": "-2.81% (inactive)"}
{"smiles": "COc1ccc(NC(=O)COC(=O)c2ccc(NS(=O)(=O)/C=C/c3ccccc3)cc2)cc1", "inhibition": "14.2% (inactive)"}
{"smiles": "COc1ccccc1NC(=O)N(O)C1(C#N)CCCCC1", "inhibition": "4.25% (inactive)"}
{"smiles": "COc1cc(OC)cc(C(=O)NC(=S)N2CCN(c3ccc(C(F)(F)F)cc3[N+](=O)[O-])CC2)c1", "inhibition": "18.9% (inactive)"}
{"smiles": "COc1cccc(CNC(=O)CCC2CCCN(C(=O)c3ccc(F)c(Cl)c3)C2)c1", "note": "(stereo not drawn)", "inhibition": "-0.63% (inactive)"}
{"smiles": "COC(=O)[C@@]12C[C@@H](CC(=O)N3CCCCC3)C(=O)N(Cc3ccc4c(c3)OCO4)C1=CCC(C)(C)C2", "inhibition": "-4.41% (inactive)"}
{"smiles": "Cc1cccc(N(Cc2ccccc2)C(=O)c2cc(S(=O)(=O)N3CCOCC3)ccc2F)c1", "inhibition": "1.23% (inactive)"}
{"smiles": "CCCOCC(O)CC(CC)C(=O)NNC(=S)Nc1ccccc1", "note": "(stereo not drawn)", "inhibition": "-7.7% (inactive)"}
{"smiles": "COc1ccc(S(=O)(=O)N(C)CC(=O)NCCCN2CCOCC2)cc1Cl", "inhibition": "8.37% (inactive)"}
{"smiles": "COc1ccc(OCCCCN2CCC(C)CC2)cc1", "inhibition": "5.32% (inactive)"}
{"smiles": "CCN(C(=O)CSc1nnnn1-c1ccc(OC)cc1)C1CCS(=O)(=O)C1", "note": "(stereo not drawn)", "inhibition": "12.8% (inactive)"}
{"smiles": "O=C1C(Cl)=C(Oc2ccccc2)C(=O)c2ccccc21", "inhibition": "30.4% (active)"}
{"smiles": "CC(Sc1nn(-c2ccc(Cl)cc2)c(=S)s1)C(=O)NCC1CCCO1", "note": "(stereo not drawn)", "inhibition": "-4.62% (inactive)"}
{"smiles": "O=C(c1cc(COc2c(F)cccc2F)on1)N1CCSCC1", "inhibition": "-3.86% (inactive)"}
{"smiles": "O=c1[nH]c2ccccc2n1C1CCN(CCOc2ccccc2)CC1", "inhibition": "8.05% (inactive)"}
{"smiles": "O=C(CC(O)(C(F)(F)F)C(F)(F)F)Nc1ccc(Cl)c(Cl)c1", "inhibition": "17.8% (inactive)"}
{"smiles": "CCOc1ccc(Br)cc1S(=O)(=O)N1CCC(C(=O)O)CC1", "inhibition": "10.7% (inactive)"}
{"smiles": "CCCCN(C)Cc1c(C)[nH]c2ccc(Cl)cc2c1=O", "inhibition": "-2.11% (inactive)"}
{"smiles": "O=C(CCCN=C1NS(=O)(=O)c2ccccc21)OCC(=O)c1ccc(F)c(F)c1", "inhibition": "7.17% (inactive)"}
{"smiles": "CCO[C@H]1OC(C(=O)O)=C[C@@H](C2CCCCC2)[C@@H]1CCCO", "inhibition": "9.63% (inactive)"}
{"smiles": "C[C@H](NS(=O)(=O)c1ccc(Cl)cc1)C(=O)OCC(=O)N1CCOCC1", "inhibition": "14.1% (inactive)"}
{"smiles": "CC1(C)CC(N2CCN(C(c3ccccc3)c3ccccc3)CC2)=CC(=[N+]2CCCCC2)C1", "inhibition": "31.9% (active)"}
{"smiles": "CCC(C)(C)NC(=O)CN(C(=O)C(=O)Nc1ccc2c(c1)OCCO2)C(C)(C)CC", "inhibition": "1.43% (inactive)"}
{"smiles": "CCc1ccc[n+](-c2nc([O-])sc2C=O)c1", "inhibition": "9.19% (inactive)"}
{"smiles": "C/C(CC(O)(/C=N/O)c1ccccc1)=N\\O", "note": "(stereo not drawn)", "inhibition": "-4.45% (inactive)"}
{"smiles": "COc1ccc(CC(=O)NC2CCSc3ccccc32)cc1OC", "note": "(stereo not drawn)", "inhibition": "17.6% (inactive)"}
{"smiles": "COc1ccc(CCNc2cc(C)nc3c(-c4ccc(Cl)cc4)c(C)nn23)cc1OC", "inhibition": "0.85% (inactive)"}
{"smiles": "COc1cc(CNc2ncnc3c2ncn3[C@H]2CN(Cc3cccs3)C[C@@H](CO)O2)cc(OC)c1OC", "inhibition": "10.9% (inactive)"}
{"smiles": "C#Cc1ccc([C@@H]2C=C(C(=O)O)O[C@H](OCCCCO)C2)cc1", "inhibition": "13.8% (inactive)"}
{"smiles": "COc1ccccc1NC(=S)N1CCC(NC(=O)C23CC4CC(CC(C4)C2)C3)CC1", "inhibition": "6.64% (inactive)"}
{"smiles": "CC(Sc1nnc(CNC(=O)c2ccccc2F)n1C)C(=O)Nc1nccs1", "note": "(stereo not drawn)", "inhibition": "5.11% (inactive)"}
{"smiles": "COc1ccc2c(c1)[C@H]1[C@H](CO2)[C@H](c2ccccc2)[C@]2(C)C(=O)Nc3cc(F)c(F)cc3C(=O)N12", "inhibition": "11.7% (inactive)"}
{"smiles": "CCCC[C@@H]1CN=C(N)N1CCc1cc(C(F)(F)F)cc(C(F)(F)F)c1", "inhibition": "32.4% (active)"}
{"smiles": "C#CC(CCN1CCCCC1)(OC)c1ccccc1", "note": "(stereo not drawn)", "inhibition": "30.6% (active)"}
{"smiles": "O=C(c1ccc2c(c1)C(=O)N(Cc1ccncc1)C2=O)N1CCN(S(=O)(=O)c2ccc(OC(F)(F)F)cc2)CC1", "inhibition": "11.6% (inactive)"}
{"smiles": "Cc1ccc(S(=O)(=O)N2CCC(N3CCCCCC3)CC2)cc1", "inhibition": "6.92% (inactive)"}
{"smiles": "Cc1ccc2cc(CCNC(=O)c3ccc4c(c3)OCO4)c(=O)[nH]c2c1", "inhibition": "-4.27% (inactive)"}
{"smiles": "CN(Cc1ccc(CNC[C@H]2O[C@@H](n3cnc4c(N)ncnc43)[C@H](O)[C@@H]2O)o1)S(C)(=O)=O", "inhibition": "-3.06% (inactive)"}
{"smiles": "CN/C(=C\\[N+](=O)[O-])NCCSCc1csc(CN(C)C)n1", "inhibition": "4.23% (inactive)"}
{"smiles": "CO/N=C(\\C(=O)N[C@@H]1C(=O)N2C(C(=O)O)=C(COC(C)=O)CS[C@H]12)c1csc(N)n1", "note": "(stereo in doubt)", "inhibition": "0.17% (inactive) and 51.3% (active) and 30.6% (active)"}
{"smiles": "Clc1ccc(C[n+]2cc(-c3ccc(Cl)cc3)n3c2CCC3)cc1", "inhibition": "32.4% (active)"}
{"smiles": "Cc1c(-c2ccccc2)nc(N)c(C#N)c1-c1cccs1", "inhibition": "8.1% (inactive)"}
{"smiles": "Cc1cn([C@H]2C[C@H](O)[C@@H](/C=C/C(=O)NCCCc3ccccc3)O2)c(=O)[nH]c1=O", "inhibition": "6.27% (inactive)"}
{"smiles": "O=C(NC1=CC(=O)c2ccccc2C1=O)c1ccccc1", "inhibition": "36.2% (active)"}
{"smiles": "CC(C)(C)NCc1cc(Br)ccc1OC1CCCC1", "inhibition": "-2.57% (inactive)"}
{"smiles": "COC(=O)c1ccc(NC(=O)c2ccccc2NS(=O)(=O)c2ccccc2)cc1", "inhibition": "31.6% (active)"}
{"smiles": "COc1ccc(CCNC2=C(Cl)C(=O)N(Cc3ccccc3)C2=O)cc1OC", "inhibition": "31.8% (active)"}
{"smiles": "CCCc1cc(=O)[nH]c2nnc(SCC(=O)Nc3nnc(SCC)s3)n12", "inhibition": "6.93% (inactive)"}
{"smiles": "CCN(CC)CCOC(=O)c1ccc(NC(=O)CNC(=O)c2ccccc2)cc1", "inhibition": "10.2% (inactive)"}
{"smiles": "CCN(CC(=O)Nc1ccccc1C(=O)NC1CC1)Cc1cccs1", "inhibition": "-5.91% (inactive)"}
{"smiles": "COC(=O)/C(C#N)=C/c1occc1C", "inhibition": "2.54% (inactive)"}
{"smiles": "CCC(C(=O)NC1CCCC1)N(C(=O)c1snc(C(N)=O)c1N)c1ccc2c(c1)OCCO2", "note": "(stereo not drawn)", "inhibition": "-5.82% (inactive)"}
{"smiles": "CC(C)(C)[C@H]1C=C(C(=O)NCc2ccccc2)O[C@@H](OCc2ccc(CO)cc2)C1", "inhibition": "27% (active)"}
{"smiles": "Cc1ccc(S(=O)(=O)N2CCCC(C(=O)N3CCN(C)CC3)C2)cc1", "note": "(stereo not drawn)", "inhibition": "-2.93% (inactive)"}
{"smiles": "O=C(COc1ncnc2ccccc12)NC(=O)NCc1ccccc1", "inhibition": "6.01% (inactive)"}
{"smiles": "CCCCN(CCCC)CCNC(=O)CN1C(=O)COc2ccc(S(=O)(=O)N3CCOCC3)cc21", "inhibition": "-0.51% (inactive)"}
{"smiles": "CC(C)(C)S(=O)(=O)N1Cc2cc(CO)cc(CCO)c2[C@H]1CCO", "inhibition": "-3.33% (inactive)"}
{"smiles": "Cc1ccc(N2C(=O)C3C(c4ccccc4)(C2=O)C3(c2ccccc2)c2ccccc2)cc1", "note": "(stereo not drawn)", "inhibition": "15.6% (inactive)"}
{"smiles": "NC(=O)C1CCN(C(=O)c2ccc(F)c(S(=O)(=O)N3CCOCC3)c2)CC1", "inhibition": "13.8% (inactive)"}
{"smiles": "CCOc1ccc(NC(=O)CSc2nc3ccccc3c(=O)n2Cc2cccs2)cc1", "inhibition": "8.62% (inactive)"}
{"smiles": "N#C/C=C\\Oc1ccc(Cl)cc1N", "inhibition": "1.41% (inactive)"}
{"smiles": "CC(NC(=O)C(=O)Nc1nccs1)c1ccccc1", "note": "(stereo not drawn)", "inhibition": "30.9% (active)"}
{"smiles": "COc1ccc(S(=O)(=O)NCCOc2ccccc2)cc1F", "inhibition": "-2.02% (inactive)"}
{"smiles": "Cc1cc(C(F)(F)F)nn1CC(=O)N1CCCC1", "inhibition": "-0.38% (inactive)"}
{"smiles": "CCOc1c(OC)cccc1C(=O)NCC1(c2ccccc2)CCCC1", "inhibition": "15.3% (inactive)"}
{"smiles": "CN1CCN(S(=O)(=O)c2cccc(C(=O)N3CCc4ccccc43)c2)CC1", "inhibition": "5.4% (inactive)"}
{"smiles": "CCCCN1C(N)=NC[C@@H]1CC1CCCCC1", "inhibition": "0.65% (inactive)"}
{"smiles": "CCCCOC(=O)c1ccc(NC(c2ccc(C)cc2)P(=O)(OC)OC)cc1", "note": "(stereo not drawn)", "inhibition": "8.39% (inactive)"}
{"smiles": "CC1CN(c2nc(-c3ccccc3)nnc2-c2ccccc2)CC(C)O1", "note": "(stereo not drawn)", "inhibition": "0.03% (inactive)"}
{"smiles": "CSc1cccc(NC(=S)N(C(C)C)C(C)c2ccccn2)c1", "note": "(stereo not drawn)", "inhibition": "4.26% (inactive)"}
{"smiles": "COc1ccc(CNc2ncnc3ccccc23)cc1", "inhibition": "33.8% (active)"}
{"smiles": "Cc1cc(C(=O)N2CCN(c3ccccn3)CC2)c(C)o1", "inhibition": "-9.14% (inactive)"}
{"smiles": "CCN1/C(=C\\c2ccc3ccccc3[n+]2CC)Sc2cc(C)ccc21", "inhibition": "48.1% (active)"}
{"smiles": "COc1ccccc1C(CNC(=O)c1cccc(S(=O)(=O)Nc2ccc(F)cc2)c1)N(C)C", "note": "(stereo not drawn)", "inhibition": "98% (active)"}
{"smiles": "CC(C)CN(C(=O)CSc1ncnc2sccc12)C1CCS(=O)(=O)C1", "note": "(stereo not drawn)", "inhibition": "1.5% (inactive)"}
{"smiles": "COCCn1nnnc1C(c1ccccc1Cl)N1CCN(c2ccccc2OC)CC1", "note": "(stereo not drawn)", "inhibition": "-11.5% (inactive)"}
{"smiles": "O=C(Nc1ccc(OC(F)(F)F)cc1)c1ccc2c(c1)no[n+]2[O-]", "inhibition": "28.2% (active)"}
{"smiles": "c1cc(-n2cnnn2)ccc1NC1=NCCC1", "inhibition": "-8.17% (inactive)"}
{"smiles": "O=C(c1ccccc1)C(O)(CN1CCCCC1)c1ccccc1", "note": "(stereo not drawn)", "inhibition": "8.34% (inactive)"}
{"smiles": "COC(C[C@H](O)CC(=O)COCc1ccccc1)OC", "inhibition": "2.21% (inactive)"}
{"smiles": "CC[C@]12c3[nH]c4ccc(Cl)cc4c3CCN1C(=O)[C@@H](CC(=O)NCCCOC)C[C@@H]2C(=O)N1CCN(C(=O)C2CC2)CC1", "inhibition": "0.99% (inactive)"}
{"smiles": "COCCNC(=O)C1(C)CCCN(Cc2cccc(F)c2)C1", "note": "(stereo not drawn)", "inhibition": "4.07% (inactive)"}
{"smiles": "Cc1ccc(C(=O)C[n+]2cc(-c3ccccc3)n3c2CCCCC3)cc1", "inhibition": "4.95% (inactive) and 0.73% (inactive)"}
